Among the data in paper PMC10668032, “Altered binding affinity of SIX1-Q177R correlates with enhanced WNT5A and WNT pathway effector expression in Wilms tumor” are binding signal values, retold here.

The full ranking holds about 33,000 sequences; the median of “e-score” is about -0.053, and the highest 2% start at about 0.38. The sample as a whole holds a higher share of the highest values than the screen did.

This experiment concerns the target T1, SIX1 homeodomain (reference allele) (human, UniProt Q15475 108-198).
T1 sequence: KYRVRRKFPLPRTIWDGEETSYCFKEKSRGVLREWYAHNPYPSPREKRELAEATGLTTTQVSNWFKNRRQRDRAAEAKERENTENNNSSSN
Briefly: universal protein binding microarray; Universal all-10-mer PBM (8x60K, AMADID 030236), 300 nM GST-tagged protein, Alexa Fluor 488 anti-GST; buffer, salt, pH and temperature not stated (as in Berger); high values mean tight binding. The note with it: protein: ivt; tags: N-terminal GST; dsDNA, one strand shown. The gist of the method:
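Duplicate protein binding microarrays (universal 'all 10-mer', 8×60K format) were incubated with GST-tagged homeodomains at 300 nM final concentration. Binding was quantified as 8-mer E-scores with the Universal PBM Analysis Suite.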
Regarding AGATACTG, the binding signal stood at 0.34203 ± 0.000156 E-score.

CGGTGAGA: the binding signal came to 0.253 ± 0.0378 E-score.

ACACCTAT: the binding signal is 0.26 ± 0.021 E-score.

For ATGGATCC, the binding signal turned out to be 0.362 ± 0.0547 E-score.

Take TCTCCAGA: the binding signal worked out at 0.165 ± 0.00783 E-score.

ATATGAGC: the binding signal was 0.208 ± 0.0956 E-score.

For AGATACCT, the binding signal turned out to be 0.42 ± 0.0259 E-score.

Consider CATATCAA, for which the binding signal was determined as 0.452 ± 0.0378 E-score.

As to ATCAACCC, the binding signal was found to be 0.3364 ± 0.0021 E-score.

As for ACGCGATC, the binding signal came out at 0.275 ± 0.00505 E-score.

For the sequence CAGTATAC, the binding signal came to 0.295 ± 0.0256 E-score.

On to ATATCTGG, for which the binding signal is 0.298 ± 0.0486 E-score.

Take CCAAGATC: the binding signal turned out to be 0.22 ± 0.0354 E-score.

Consider AGAGTGTA, for which the binding signal is 0.223 ± 0.0204 E-score.

Turning to CCGATCCG, the binding signal turned out to be 0.428 ± 0.0349 E-score.

Consider ATAGCTTA, for which the binding signal stood at 0.214 ± 0.0605 E-score.

On to AGGGGATG, for which the binding signal was 0.201 ± 0.0454 E-score.

As to GAGTGATA, the binding signal is 0.447 ± 0.0268 E-score.

ATCCCATA: the binding signal was 0.351 ± 0.0216 E-score.

AACGGTGT: the binding signal was found to be 0.253 ± 0.00261 E-score.

As for ATATATTG, the binding signal turned out to be 0.238 ± 0.0753 E-score.

With ATACCGAG, the binding signal came out at 0.304 ± 0.0181 E-score.

As for CTATATTA, the binding signal is 0.152 ± 0.0427 E-score.

Take GTCTAGTA: the binding signal turned out to be 0.158 ± 0.0279 E-score.

In the case of CAGTGATC, the binding signal came to 0.382 ± 0.0157 E-score.

Regarding CGTGTCAG, the binding signal turned out to be 0.202 ± 0.0504 E-score.

Consider ATACTGCC, for which the binding signal is 0.3133 ± 0.000361 E-score.

Turning to TCAATCCA, the binding signal was 0.163 ± 0.0587 E-score.

In the case of CATTGATC, the binding signal was found to be 0.265 ± 0.000601 E-score.

Take CACACCCC: the binding signal is 0.26 ± 0.0792 E-score.

In the case of GTCTCGTA, the binding signal is 0.172 ± 0.0154 E-score.

With AATCCCAC, the binding signal was 0.158 ± 0.00675 E-score.

Regarding CATTGCGG, the binding signal was determined as 0.222 ± 0.028 E-score.

For the sequence ATTATATA, the binding signal is 0.254 ± 0.0255 E-score.

Turning to ATGAGACG, the binding signal was 0.251 ± 0.0275 E-score.

Consider GGATATAA, for which the binding signal is 0.352 ± 0.0244 E-score.

For CATATAGC, the binding signal was 0.162 ± 0.0222 E-score.

In the case of CTATATCC, the binding signal amounted to 0.366 ± 0.00388 E-score.

Turning to ATCGTGCC, the binding signal was 0.192 ± 0.00267 E-score.

As to AACGATCA, the binding signal is 0.2067 ± 0.00118 E-score.

As to TCAGATAA, the binding signal was determined as 0.21 ± 0.0582 E-score.

Turning to ACGTGATC, the binding signal came to 0.302 ± 0.0538 E-score.

ATCCTGTC: the binding signal is 0.228 ± 0.0128 E-score.

As to ACGATACT, the binding signal worked out at 0.439 ± 0.00647 E-score.

For the sequence ACGTATTG, the binding signal was 0.211 ± 0.0377 E-score.

For CATGAGAC, the binding signal amounted to 0.296 ± 0.000976 E-score.

In the case of ATATCAAC, the binding signal came out at 0.418 ± 0.0449 E-score.

Consider GATAATAC, for which the binding signal came out at 0.406 ± 0.0398 E-score.

For AGGTAGAT, the binding signal was determined as 0.2625 ± 0.00214 E-score.

Consider ATCGGTCG, for which the binding signal was determined as 0.225 ± 0.0271 E-score.

ATACCGCG: the binding signal turned out to be 0.377 ± 0.0129 E-score.

In the case of CGGTAATA, the binding signal was 0.23 ± 0.0198 E-score.

For ACCTGATC, the binding signal was found to be 0.31 ± 0.0291 E-score.

With GACGTCTC, the binding signal was found to be 0.163 ± 0.0364 E-score.

Regarding AAGGATAG, the binding signal was determined as 0.195 ± 0.0349 E-score.

For CTGATAGC, the binding signal stood at 0.319 ± 0.0368 E-score.

On to CCGGGTAG, for which the binding signal is 0.162 ± 0.0432 E-score.

For the sequence AGTATTAA, the binding signal was determined as 0.233 ± 0.112 E-score.

On to CCGTCTCA, for which the binding signal is 0.268 ± 0.0487 E-score.

ATCCGGCC: the binding signal turned out to be 0.316 ± 0.022 E-score.

As to CACTGATA, the binding signal amounted to 0.404 ± 0.0311 E-score.

As for CAGATATA, the binding signal was 0.263 ± 0.0342 E-score.

Take CGACACCA: the binding signal was 0.416 ± 0.0371 E-score.

On to CGGGATGA, for which the binding signal amounted to 0.159 ± 0.0157 E-score.

Regarding ATGTATCC, the binding signal is 0.407 ± 0.00354 E-score.

In the case of CGGATATC, the binding signal turned out to be 0.473 ± 0.0121 E-score.

Regarding AACGGGAT, the binding signal turned out to be 0.243 ± 0.0163 E-score.

TATTATCA: the binding signal came out at 0.187 ± 0.0898 E-score.

Turning to GGAACACC, the binding signal came to 0.187 ± 0.018 E-score.

With GGATCACA, the binding signal amounted to 0.4356 ± 0.00108 E-score.

Consider CATGTGAG, for which the binding signal was 0.152 ± 0.0831 E-score.

With CCCTGATC, the binding signal is 0.33 ± 0.0305 E-score.

For the sequence AACCATCT, the binding signal worked out at 0.154 ± 0.0503 E-score.

For ACATATCT, the binding signal is 0.233 ± 0.09 E-score.

In the case of ACTCATAT, the binding signal is 0.25 ± 0.0849 E-score.

With AAGATGAT, the binding signal was 0.156 ± 0.09 E-score.

For ACACCTAC, the binding signal was determined as 0.191 ± 0.0849 E-score.

Take GATAGTCC: the binding signal is 0.24 ± 0.023 E-score.

For GCTAATCC, the binding signal is 0.208 ± 0.0144 E-score.

In the case of ATATAACC, the binding signal is 0.177 ± 0.0584 E-score.

Turning to GCATATAA, the binding signal amounted to 0.175 ± 0.0587 E-score.

Turning to AGGTATAT, the binding signal worked out at 0.357 ± 0.03 E-score.

As to GGCGATCA, the binding signal worked out at 0.338 ± 0.00739 E-score.

Take ACGATACG: the binding signal was 0.4317 ± 0.000841 E-score.

With GTATGACA, the binding signal is 0.153 ± 0.0497 E-score.

As to GGTCGATA, the binding signal was 0.271 ± 0.00805 E-score.
